From PubChem
Only some compounds are listed: those with a hit (about 3.1% of all), similar ones and a draw of the others.
UBC13 polyUb – blocks human UBC13 polyubiquitin chain formation; P61088; TR-FRET; inhibition, % at 20 µM; 0.47% of 330,000 active; AID 485273; in the data active means inhibition above about 45%, passing the limit was not always enough
MEKK3 PB1 HTS – MEKK3-MEK5 PB1 interaction, increase or decrease. Q99759. bead-based flow cytometry, Alexa488-MEK5 binding to MEKK3; actives lie on both sides; 0 = blocked by unlabeled MEK5, 100 = vehicle. binding response (% of control), % at 10 µM. 1.4% of 290,000 active;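 active means binding response more than 3 SD above or below the average of its plate-row segment, actives on both sides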;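 further: Alexa488 bead fluorescence after subtracting the streptavidin-only scavenger bead signal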
PREPL inhibitor – human PREPL enzyme inhibition; recombinant PREPL, fluorescence polarization activity-based probe; inhibition, % at 5.96 µM; 0.68% of 320,000 active; in the data active means inhibition above about 43%
ATG4B inh – inhibitors of human ATG4B cysteine protease. Q9Y4P1. ATG4B cleavage of LC3-PLA2, NBD-HPC fluorescence, 1 h. inhibition, % at 8.33 µM. 0.51% of 340,000 active; in the data active means inhibition above about 40%
Target sequence (Q9Y4P1 whole entry, looked up): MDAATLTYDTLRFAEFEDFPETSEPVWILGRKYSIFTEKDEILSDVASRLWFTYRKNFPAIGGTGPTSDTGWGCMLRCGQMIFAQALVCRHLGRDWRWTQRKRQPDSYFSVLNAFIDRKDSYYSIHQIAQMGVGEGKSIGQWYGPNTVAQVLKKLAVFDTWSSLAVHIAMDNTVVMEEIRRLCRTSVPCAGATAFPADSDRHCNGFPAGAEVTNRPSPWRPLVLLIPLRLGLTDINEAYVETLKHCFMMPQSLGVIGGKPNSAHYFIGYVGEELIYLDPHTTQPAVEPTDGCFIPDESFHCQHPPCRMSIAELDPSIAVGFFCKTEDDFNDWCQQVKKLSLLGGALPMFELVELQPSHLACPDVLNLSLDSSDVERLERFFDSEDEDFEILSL
MEKK2 mut-MEK5 – signal of MEK5 binding to mutant human MEKK2 PB1 domain; bead flow cytometry, Alexa488-MEK5 binding to MEKK2 mutant; percent response, % at 10 µM; 0.35% of 290,000 active; in the data active means percent response above about 24%, passing the limit was not always enough
MEKK2wt PB1 HTS – raises or lowers MEK5 binding to wildtype human MEKK2 PB1 domain. bead flow cytometry, Alexa488-MEK5 binding to MEKK2 WT; actives lie on both sides. 1.1% of 290,000 active. AID 1531. binding response (% of control), % at 10 µM. Q9Y2U5; in the data active means binding response below about 67% or above about 130%
ATG4B conf – confirmation of human ATG4B inhibitors | inhibition, % at 8.33 µM | 92% of 320 active | ATG4B protease fluorescent substrate cleavage assay | shares compounds with ATG4B inh; in the data active means inhibition above about 39%
PLA2 counter – inhibits human PLA2, flagging false ATG4B inhibitors; shares compounds with ATG4B inh; purified PLA2, NBD-C6-HPC fluorescence, 45 min; inhibition, % at 8.33 µM; 66% of 1,600 active; in the data active means inhibition above about 50%
Target sequence (P04054 whole entry, looked up): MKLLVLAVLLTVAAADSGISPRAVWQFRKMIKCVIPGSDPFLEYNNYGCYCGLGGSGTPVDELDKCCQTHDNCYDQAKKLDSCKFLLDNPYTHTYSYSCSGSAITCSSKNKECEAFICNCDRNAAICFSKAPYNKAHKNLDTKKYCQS
Of the large screens only hits and unclear results are named; the others gave an inactive call (follow-up assays come after a bar, where shown).

Cn1c(=O)c2c(ncn2CC(=O)OCC(=O)Nc2ccc(Cl)cc2Cl)n(C)c1=O	none
S=C(NCCc1ccc(Cl)cc1)NCc1ccccc1	ATG4B inh 64 | PLA2 counter 73
COc1cc(CCc2ccccc2)c(C(=O)O)c(O)c1C/C=C(/C)CCC=C(C)C	ATG4B inh 85 (no result: UBC13 polyUb, MEKK3 PB1 HTS, PREPL inhibitor, MEKK2 mut-MEK5, MEKK2wt PB1 HTS) | PLA2 counter 90
CCn1c(SCC(=O)O)nnc1-c1ccccc1OC	none
CC(C)[C@H]1CN=C2N(C[C@H](C)NC(=O)CCC3CCCCC3)[C@H](Cc3ccc(O)cc3)CN21	none
Cc1ccc(NS(=O)(=O)c2cc([N+](=O)[O-])ccc2NNC(=S)Nc2cc(C)ccc2C)c(C)c1	ATG4B inh 58.5 | PLA2 counter 72.8
Cc1ccc(S(=O)(=O)Nc2ccc(-c3nnc(SCc4ccccc4Cl)o3)cc2)cc1	ATG4B inh 51.5 | PLA2 counter inactive
O=C1NC(=O)/C(=C\c2ccccc2Oc2ccc(F)c(F)c2)S1	ATG4B inh 56.8 | PLA2 counter inactive
O=C(N[C@@H]1C[C@H]2CC[C@@H]1C2)c1ccco1	none
CCC(C)NC(=S)NNC(=O)c1ccc(C(C)(C)C)cc1 (stereo not given)	none
COc1cc(OC)cc(-c2nnc(SCc3c(F)cccc3Cl)o2)c1	ATG4B inh 58.8 | PLA2 counter 58.1
CCOc1ccccc1N1CCN(C2=C(NS(=O)(=O)c3cccs3)C(=O)c3ccccc3C2=O)CC1	ATG4B inh 57 | PLA2 counter 65
O=C(c1ccccc1)c1cnc(Nc2ccccc2Cl)s1	ATG4B inh 43.6 | ATG4B conf 64.8 | PLA2 counter inactive
CCCCOc1ccc(-c2cn3ccccc3n2)cc1[N+](=O)[O-]	ATG4B inh 45 | PLA2 counter inactive
Cc1c(Cl)c([N+](=O)[O-])nn1CCCC(=O)Nc1ccc(Cl)cc1Cl	ATG4B inh 67 | PLA2 counter 54
Cc1sc2ncn(CC(=O)NCCCC(=O)Nc3ccc(C(C)C)cc3)c(=O)c2c1C	none
COC1=CC(=O)C(O)=C(CCCCCCC/C=C/CCCCCCCC2=C(O)C(=O)C=C(OC)C2=O)C1=O	ATG4B inh 51.7 | PLA2 counter 78.4
Cc1cc(C)nc(SCc2ccc(C(=O)N/N=C3\CC(C)CC(C)(C)C3)cc2)n1 (stereo not given)	ATG4B inh 47 | ATG4B conf 76 | PLA2 counter inactive
CCCCCCCCCCCCCCCC(O)C[N+](C)(C)CCO (stereo not given)	ATG4B inh 55 (no result: UBC13 polyUb, MEKK3 PB1 HTS, PREPL inhibitor, MEKK2 mut-MEK5, MEKK2wt PB1 HTS) | ATG4B conf 56 | PLA2 counter inactive
Nc1c2c(nc3ccccc13)CSCC2	none (no result: MEKK3 PB1 HTS, MEKK2 mut-MEK5, MEKK2wt PB1 HTS)
Oc1nc(Nc2ccc(Cl)cc2Cl)sc1/C=C1\C=Nc2ccccc21	ATG4B inh 78 | ATG4B conf inactive | PLA2 counter inactive
COC(=O)c1ccc(/C=C2\CCn3c2nc2cc(C(=O)O)ccc2c3=O)cc1	none
COc1ccc(-c2cc(C(=O)N3CCc4ccccc4C3)no2)cc1	none
CCC(C(=O)O)N1C(=O)/C(=C/C(C)=C/c2ccccc2)SC1=S (stereo not given)	ATG4B inh 79.9 | PLA2 counter 82.8
O=C(CCCN1C(=O)S/C(=C\C=C\c2ccccc2)C1=O)Nc1ccc(C(=O)O)cc1	none
CC(C)CCOc1ccc(/C=C2\CCn3c2nc2cc(C(=O)O)ccc2c3=O)cc1	ATG4B inh 97 (no result: UBC13 polyUb, PREPL inhibitor) | PLA2 counter 92
CSc1nc2cc(Oc3cccc(Cl)c3Cl)c(Cl)cc2[nH]1	ATG4B inh 65 | PLA2 counter 77
COc1ccc2[nH]c(C(=O)N3CCc4ccccc4C3)c(C)c2c1	ATG4B inh 61.5 | PLA2 counter 64.4
Cn1cccc1-c1cc(C(=O)N/N=C/c2cc(Br)ccc2O)[nH]n1	ATG4B inh 49.1 | PLA2 counter 56.0
Cc1cccc(NC(=S)NC2CCSc3ccccc32)c1 (stereo not given)	ATG4B inh 41.9 | PLA2 counter 54.0
NCCCS(=O)(=O)O	none
Cc1c(Br)c([N+](=O)[O-])nn1CCCC(=O)Nc1sc2c(c1C#N)CCC2	none
N=C1CCCN1CC(=O)c1cccs1	none
COC(=O)c1cc2c(-c3ccccc3)c(C)c3ccccn3c-2c1C(=O)OC	none
COc1ccc(NC(=O)c2cccc(OC(F)F)c2)cc1Cl	none
Cc1c(C(=O)Nc2ccc(-c3nnc4n3CCCCC4)cc2)oc2c1ccc1ccccc12	ATG4B inh 45 | PLA2 counter 60
Cc1[nH]n2c(=O)c3c(nc2c1-c1ccc(Cl)cc1)CCC3	none
COc1ccc(NC(=O)NNC(=O)c2ccc3ccccc3c2)cc1OC	none
Cc1c(Cl)cccc1NC(=S)N1CCCN(Cc2ccc(F)cc2)C1	ATG4B inh 51.7 | PLA2 counter 54.5
CC(C)(C)c1cc(=O)[nH]c(SCc2ccccc2Cl)n1	ATG4B inh 50.4 | PLA2 counter 51.5
Cc1cc(/C=N/n2c(COc3ccccc3)nc3ccccc3c2=O)c(O)c([N+](=O)[O-])c1	ATG4B inh 60.0 | ATG4B conf 52.7 | PLA2 counter inactive
Cc1cc(C)c(OCC(=O)Nc2cccc(NC(=O)c3ccco3)c2)c(Br)c1	ATG4B inh 60 | PLA2 counter 63
O=C(COC(=O)c1oc2ccccc2c1CSc1ccc(Cl)cc1)NC1CCCC1	none
CN(C)S(=O)(=O)c1ccc2[nH]cc(/C=C/c3nc4ccccc4c(=O)n3-c3ccccc3)c2c1	ATG4B inh 42 | ATG4B conf 105 | PLA2 counter inactive
COc1ccc(-c2[nH]nc3c2C(c2ccc(OC(=O)N4CCOCC4)cc2)C(C#N)=C(N)O3)cc1 (stereo not given)	ATG4B inh 42 | ATG4B conf 76 | PLA2 counter inactive
COc1ccc(NS(=O)(=O)c2ccc3c(c2)[C@H]2C=CC[C@H]2[C@@H](c2ccc(C(=O)O)cc2)N3)cc1	ATG4B inh 77.8 | ATG4B conf inactive | PLA2 counter inactive
CC1CCCC(C)N1C(=O)COC(=O)c1cc(F)c(F)cc1Cl (stereo not given)	none (no result: MEKK3 PB1 HTS, MEKK2 mut-MEK5, MEKK2wt PB1 HTS)
FC(F)Oc1ccc(NC(=S)NC2CCSc3ccccc32)cc1 (stereo not given)	ATG4B inh 59.2 (no result: PREPL inhibitor) | PLA2 counter 56.5
CN1CCC(N(C)S(=O)(=O)c2ccc(NC(=O)COc3cccc(C(F)(F)F)c3)cc2)CC1	none (no result: MEKK3 PB1 HTS, MEKK2 mut-MEK5, MEKK2wt PB1 HTS)
CC[C@]12C(=O)N(C)C[C@H]([C@@H]3C(=O)N(Cc4ccccc4)C(=O)[C@@H]31)N2C(=O)c1ccc(C(F)(F)F)cc1	none (no result: UBC13 polyUb, MEKK3 PB1 HTS, PREPL inhibitor, MEKK2 mut-MEK5, MEKK2wt PB1 HTS)
CC(/C=C1\SC(=S)N(CCCC(=O)Nc2ccc(C(=O)O)cc2)C1=O)=C\c1ccccc1	ATG4B inh 64.5 | ATG4B conf 41.0 | PLA2 counter inactive
O=C(O)c1nn(Cc2csc(-c3ccccc3)n2)c(=O)c2ccccc12	none
